According to PubChem BioAssay (NCATS):
Unmarked numbers belong to inactive results. Results filed as inconclusive are left out. Activity calls are given as the source filed them. Unless noted, calls follow the shape of the dose curve; as a rule, active = well fitted curve in either direction with a large enough effect (not every such curve was filed as active); inconclusive = small, poorly fitted or top-dose-only effect, or another doubt; inactive = flat fitted curve, though single readings scatter.

Experiments:
[1] = AP1 Signaling Pathway (AID 357); details: ME-180 AP-1-bla reporter, EGF-induced, beta-lactamase ratio, 5 h; at 7.69 µM (top of the series) unless noted;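 also: ME-180 reporter cells stimulated with EGF at its EC50 level; % is scaled to controls: 0 for no effect and ±100 for the full control effect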
Method in brief: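 Beta-lactamase reporter under AP-1 response element, ME-180 background. Stimulus: EC50 EGF. Compound exposure 5 h, 37 °C. Detection: CCF4, 2.5 h RT, 460/530 nm. Values: AC50 from titration.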

[2] = biological target: Cytochrome P450 1A2 (Homo sapiens) (UniProt P05177); assay: p450-cyp1a2 (AID 410; calls by dose curve; also: potency is read from the fitted curve at half-maximal effect;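 as to activity change, negative = inhibition: -100% = full effect of reference inhibitor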)
Method in brief: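 Inhibition was calculated relative to 57 uM furafylline (full inhibition). The reaction used human CYP1A2 at 20nM with Luciferin-ME at its Km, 100uM, driven by an NADPH-regenerating system for 60 min at room temperature.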

[3] = NFAT Signaling Pathway (AID 444); details: Jurkat NFAT-bla M1, carbachol, beta-lactamase ratio, 5 h; at 7.69 µM (top of the series) unless noted;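 also: carbachol stimulus at about its EC50 of 1 µM final; % is scaled to controls: 0 for no effect and ±100 for the full control effect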
Method in brief: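 Read-out: CCF4 FRET ratio (460 nm/530 nm) after 1 h RT dye loading, used for %activity and AC50 from titration series. Cells: Jurkat NFAT-β-lactamase/M1 line, treated with compound plus 1 uM carbachol for 5 h, 37 °C.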

[4] = Stat Signaling Pathway (AID 446); details: ME-180 SIE beta-lactamase reporter, IL-6 stimulated, 5 h; at 7.69 µM (top of the series) unless noted;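 also: ME-180 cervical cancer cells given 40 pM IL-6 alongside compound; SIE-controlled beta-lactamase reporter measured as 460/530 nm FRET emission ratio; % is scaled to controls: 0 for no effect and ±100 for the full control effect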
Method in brief: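 Screening format detects activators and inhibitors alike: ME-180 SIE-bla cells stimulated at 40 pM IL-6 for 5 hrs with compound, then dual-emission beta-lactamase read at 405 nm excitation.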

[5] = biological target: Glucocorticoid receptor (Homo sapiens) (UniProt P04150); assay: GR-GFP Redistribution (AID 450;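 active = compounds whose dose series gives a full or clear partial fitted curve of increased nuclear translocation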; also: potency is read from the fitted curve at half-maximal effect); details: U2OS GR-GFP nuclear translocation, laser cytometry, 2 h
[6] = biological target: Glucocorticoid receptor (Homo sapiens) (UniProt P04150); assay: GR-EFC Redistribution (AID 451; calls by dose curve; also: potency is read from the fitted curve at half-maximal effect); details: CHO-K1 GR-EFC translocation, beta-gal luminescence, 2 h
Method in brief: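 Translocation of GR-ED fusion to nuclear EA restores b-gal, read by luminescence after 1 h room-temperature detection. Engineered CHO-K1 biosensor cells, 1,000/well, exposed 2 h at 37 C to titrations up to 46 uM final.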

[7] = biological target: Mitogen-activated protein kinase 10 (Mus musculus) (UniProt Q61831); assay: JNK3 AlphaScreen Assay (AID 530);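 also: kinase came from lysate of stimulated human HepG2 cells; signal reports phosphorylation of biotinylated GST-cJun 1-79 at Ser73 with 10 µM ATP; % is scaled to controls: 0 for no effect and ±100 for the full control effect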
Method in brief: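 Room-temperature AlphaScreen kinase assay; pre-activated HepG2 lysate as JNK3 source, biotin-GST-cJun(1-79) substrate, 10 uM ATP, compound 15 min preincubation.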

[8] = biological target: 3',5'-cyclic-AMP phosphodiesterase 4B (Homo sapiens) (UniProt Q07343); assay: qHTS Assay for Inhibitors of PDE-IV (AID 607; active = well fitted activation curve with a large enough effect in the main read-out, with a control signal flat, not every such curve was filed as active; also: % of control where 0% means no effect)
Method in brief: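 The readout is membrane depolarisation from a cAMP-sensing CNG channel, detected with a potential dye at ex 535/em 590. Cells were HEK293-derived (endogenous PDE-IV) at 1000 cells/well, titrated up to 22.9 uM final.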

[9] = biological target: Cytochrome P450 2D6 (Homo sapiens) (UniProt P10635); assay: qHTS Assay for Inhibitors and Substrates of Cytochrome P450 2D6 (AID 891; active = well fitted curve in the direction sought with a large enough effect; an effect the other way counts as inactive or inconclusive;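 also: luciferin methyl ether substrate demethylated by CYP2D6 with NADPH regeneration; % is scaled to controls: 0 for no effect and ±100 for the full control effect; nearly all actives have a fitted effect of over 60% in size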)
Method in brief: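 Human CYP2D6 (5 nM) with 30 uM Luciferin-ME EGE (at Km) in 100 mM KPO4, compound preincubated 10 min, then NADPH regeneration system for 60 min at room temperature. Luciferin read by luminescence; normalized to 1.43 uM quinidine.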

[10] = biological target: Cytochrome P450 2C19 (Homo sapiens) (UniProt P33261); assay: qHTS Assay for Inhibitors and Substrates of Cytochrome P450 2C19 (AID 899; active = well fitted curve in the direction sought with a large enough effect; an effect the other way counts as inactive or inconclusive; also: nearly all actives have a fitted effect of over 60% in size; also: potency is read from the fitted curve at half-maximal effect)
Method in brief: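 5nM enzyme + 10uM Luciferin-H EGE (=KM), 50mM KPO4; cpd pin-transferred, 10 min 37C; NADPH regen, 60 min 37C; stopped w/ luciferin detection reagent, 20 min; luminescence. Normalized to 57uM ketoconazole (AC100).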

[11] = biological target: Guanine nucleotide-binding protein G(i) subunit alpha-1 (Homo sapiens) (UniProt P63096); assay: qHTS Assay for Inhibitors of RGS12 GoLoco Motif Activity (Green Fluorophore) (AID 879; active = well fitted curve in the direction sought with a large enough effect; an effect the other way counts as inactive or inconclusive;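 also: 0% = labeled peptide with Gαi1 and full inhibition = labeled peptide alone without protein; negative values mean loss of peptide binding seen as reduced polarization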)
Method in brief: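 Fluorescence polarization assay: 50 nM Gαi1 with 10 nM FITC-labeled RGS12 GoLoco peptide in 10 mM Tris pH 7.5, 150 mM NaCl, 0.1 mM GDP, 0.05% NP40, 10 min at room temperature with compound.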

[12] = qHTS Assay for Identification of Small Molecule Antagonists for NFkB Signaling Pathway (AID 895; active = well fitted inhibition curve with a large enough effect in the signal ratio, with a control signal flat, not every such curve was filed as active; the % refers to the signal ratio; also: % is scaled to controls: 0 for no effect and ±100 for the full control effect)
Method in brief: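 Beta-lactamase reporter read-out (460 and 530 nm emission ratio, 405 nm excitation, 2 hrs substrate loading RT) after 5 hr stimulation with 10 pM TNF alpha in compound-treated NFkB-bla ME-180 cells in low-serum medium.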

[13] = qHTS Assay for Identification of Small Molecule Agonists for Thrombopoietin (TPO) Signaling Pathway (AID 917; active = well fitted curve in the direction sought with a large enough effect; an effect the other way counts as inactive or inconclusive; also: % is scaled to controls: 0 for no effect and ±100 for the full control effect)
Method in brief: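 We measured Glycoprotein IIb promoter–luciferase output in IL-3-starved Ba/F3 murine cells expressing the human TPO receptor after 24 hrs at 37 C with compounds and 26 pM TPO.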

[14] = biological target: Muscarinic acetylcholine receptor M1 (Rattus norvegicus) (UniProt P08482); assay: qHTS Assay for Antagonists of Acetylcholine Muscarinic M1 Receptor: Kinetic Measurement of Intracellular Calcium Response (AID 943; active = well fitted curve in the direction sought with a large enough effect; an effect the other way counts as inactive or inconclusive;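 also: Fluo-4 calcium signal as peak divided by basal fluorescence over 4 min; nearly all actives have a fitted effect of over 75% in size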)
Method in brief: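 Intracellular calcium flux, recorded with Fluo-4 in a kinetic plate reader, served as signal; the response to carbachol at EC80 (100 nM final) was taken as maximal over minimal fluorescence after a 10 min compound pre-incubation in rat M1-CHO cells.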

[15] = biological target: Pyruvate kinase (Leishmania mexicana) (UniProt Q27686); assay: qHTS Validation Assay for Inhibitors of Leishmania Mexicana Pyruvate Kinase (AID 945; active = well fitted curve in the direction sought with a large enough effect; an effect the other way counts as inactive or inconclusive;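 also: 0% = DMSO only neutral control wells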)
Method in brief: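 Substrate mix (0.5 mM PEP, 0.1 mM ADP, 7 mM MgCl2, 50 mM KCl, pH 7.2 imidazole) received compound by pin tool, then 0.2 nM LmPYK E451W. After 1 h at room temperature, PKLight was added and luminescence measured.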

[16] = biological target: Pyruvate kinase PKM (Homo sapiens) (UniProt P14618); assay: qHTS Assay for Activators of Human Muscle Pyruvate Kinase (AID 954; active = well fitted curve in the direction sought with a large enough effect, not every such curve was filed as active;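 also: 0% = uninhibited enzyme and -100% = no enzyme or full thiadiazolimine inhibition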)
Method in brief: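 Reaction: 0.1 nM purified PKM2 with 0.5 mM phosphoenolpyruvate and 0.1 mM ADP, room temperature, 1 h. Readout: luciferase-based ATP luminescence after stop reagent. Activators judged against a 0.3 nM enzyme column.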

[17] = biological target: Alpha-galactosidase A (Homo sapiens) (UniProt P06280); assay: Counterscreen for Glucocerebrosidase Inhibitors: qHTS Assay for Human alpha-Galactosidase at pH 4.5 (AID 992; active = well fitted curve in the direction sought with a large enough effect; an effect the other way counts as inactive or inconclusive; also: 0% is about no effect)
Method in brief: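 Concentration-response curves (0.7 nM to 77 uM final) were modeled with the Hill equation to give AC50. Reactions: 2 nM enzyme, 80 uM fluorogenic alpha-galactoside, pH 4.5 citric acid buffer, 20 min, room temperature.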

[18] = biological target: alpha-glucosidase (Oryza sativa, rice) (UniProt Q653V4); assay: Counterscreen for Glucocerebrosidase Inhibitors: qHTS Assay for Rice alpha-Glucosidase at pH 5.0 (AID 997; active = well fitted curve in the direction sought with a large enough effect; an effect the other way counts as inactive or inconclusive;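 also: 0% = full activity with enzyme and -100% = basal without enzyme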)
Method in brief: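 Rice alpha-glucosidase (4 nM final) with 400 uM 4-methylumbelliferyl-alpha-D-glucopyranoside in citrate buffer pH 5.0, 20 min at room temperature, stopped at pH 10; fluorescence 365/440 nm, compounds 0.7 nM–77 uM, AC50 from Hill fits.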

[19] = biological target: Cytochrome P450 3A4 (Homo sapiens) (UniProt P08684); assay: qHTS Assay for Activators of Cytochrome P450 3A4 (AID 885; active = well fitted curve in the direction sought with a large enough effect; an effect the other way counts as inactive or inconclusive; also: nearly all actives have a fitted effect of over 65% in size)
Method in brief: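 Steps: enzyme/substrate mix dispensed; compound added, 10 min RT; NADPH regeneration solution added, 60 min RT; luciferin detection buffer stops reaction; 20 min later luminescence measured.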

Sequence of Cytochrome P450 1A2 (Homo sapiens) (P05177 whole entry, looked up): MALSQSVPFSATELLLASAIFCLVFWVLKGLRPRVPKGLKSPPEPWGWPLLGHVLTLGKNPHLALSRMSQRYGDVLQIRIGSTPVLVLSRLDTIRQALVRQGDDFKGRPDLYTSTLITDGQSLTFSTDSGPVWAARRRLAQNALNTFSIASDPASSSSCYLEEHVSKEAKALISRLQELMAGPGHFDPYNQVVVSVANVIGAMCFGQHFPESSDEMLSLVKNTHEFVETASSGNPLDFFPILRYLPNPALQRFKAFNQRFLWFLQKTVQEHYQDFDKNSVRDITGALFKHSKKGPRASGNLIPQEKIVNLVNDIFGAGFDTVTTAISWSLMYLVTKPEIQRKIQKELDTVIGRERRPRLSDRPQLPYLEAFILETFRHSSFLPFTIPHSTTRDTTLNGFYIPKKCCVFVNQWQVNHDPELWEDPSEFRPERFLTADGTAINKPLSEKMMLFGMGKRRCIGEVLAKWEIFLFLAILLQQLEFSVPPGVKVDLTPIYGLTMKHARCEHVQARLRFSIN
Sequence of Glucocorticoid receptor (Homo sapiens) (P04150 whole entry, looked up, the tested form may be a part): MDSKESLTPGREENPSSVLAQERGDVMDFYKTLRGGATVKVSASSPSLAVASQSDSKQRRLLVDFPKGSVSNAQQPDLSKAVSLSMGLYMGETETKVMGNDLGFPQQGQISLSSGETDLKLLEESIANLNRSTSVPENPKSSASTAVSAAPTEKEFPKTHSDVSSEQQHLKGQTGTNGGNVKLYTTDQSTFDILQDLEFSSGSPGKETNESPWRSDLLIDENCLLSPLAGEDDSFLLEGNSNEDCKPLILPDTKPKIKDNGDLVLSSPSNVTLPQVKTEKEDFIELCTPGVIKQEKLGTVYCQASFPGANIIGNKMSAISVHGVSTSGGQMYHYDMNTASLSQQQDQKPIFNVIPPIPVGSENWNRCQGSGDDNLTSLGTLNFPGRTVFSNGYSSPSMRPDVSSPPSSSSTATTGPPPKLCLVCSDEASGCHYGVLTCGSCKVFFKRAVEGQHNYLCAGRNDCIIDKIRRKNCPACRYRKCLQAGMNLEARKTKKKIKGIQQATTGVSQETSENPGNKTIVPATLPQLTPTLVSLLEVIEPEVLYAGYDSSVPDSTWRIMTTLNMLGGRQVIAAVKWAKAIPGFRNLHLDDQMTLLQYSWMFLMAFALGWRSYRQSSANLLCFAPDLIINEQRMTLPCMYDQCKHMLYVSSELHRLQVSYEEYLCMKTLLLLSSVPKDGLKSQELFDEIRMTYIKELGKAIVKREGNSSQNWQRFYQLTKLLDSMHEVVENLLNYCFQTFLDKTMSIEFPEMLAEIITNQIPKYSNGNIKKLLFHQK
Sequence of Cytochrome P450 2D6 (Homo sapiens) (P10635 whole entry, looked up): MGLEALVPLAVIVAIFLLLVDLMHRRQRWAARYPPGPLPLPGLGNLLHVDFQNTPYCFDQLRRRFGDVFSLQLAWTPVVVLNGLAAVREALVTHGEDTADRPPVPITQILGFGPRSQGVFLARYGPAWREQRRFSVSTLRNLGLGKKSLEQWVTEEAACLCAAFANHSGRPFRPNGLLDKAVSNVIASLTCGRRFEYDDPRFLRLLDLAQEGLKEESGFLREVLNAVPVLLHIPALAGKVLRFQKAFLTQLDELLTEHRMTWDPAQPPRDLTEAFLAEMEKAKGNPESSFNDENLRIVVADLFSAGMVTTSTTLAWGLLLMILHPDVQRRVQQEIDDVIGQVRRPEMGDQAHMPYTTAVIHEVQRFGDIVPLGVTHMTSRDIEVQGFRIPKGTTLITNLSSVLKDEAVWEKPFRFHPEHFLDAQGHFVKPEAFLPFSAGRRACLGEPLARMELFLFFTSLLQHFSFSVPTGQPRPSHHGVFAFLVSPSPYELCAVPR
Sequence of 3',5'-cyclic-AMP phosphodiesterase 4B (Homo sapiens) (Q07343 whole entry, looked up): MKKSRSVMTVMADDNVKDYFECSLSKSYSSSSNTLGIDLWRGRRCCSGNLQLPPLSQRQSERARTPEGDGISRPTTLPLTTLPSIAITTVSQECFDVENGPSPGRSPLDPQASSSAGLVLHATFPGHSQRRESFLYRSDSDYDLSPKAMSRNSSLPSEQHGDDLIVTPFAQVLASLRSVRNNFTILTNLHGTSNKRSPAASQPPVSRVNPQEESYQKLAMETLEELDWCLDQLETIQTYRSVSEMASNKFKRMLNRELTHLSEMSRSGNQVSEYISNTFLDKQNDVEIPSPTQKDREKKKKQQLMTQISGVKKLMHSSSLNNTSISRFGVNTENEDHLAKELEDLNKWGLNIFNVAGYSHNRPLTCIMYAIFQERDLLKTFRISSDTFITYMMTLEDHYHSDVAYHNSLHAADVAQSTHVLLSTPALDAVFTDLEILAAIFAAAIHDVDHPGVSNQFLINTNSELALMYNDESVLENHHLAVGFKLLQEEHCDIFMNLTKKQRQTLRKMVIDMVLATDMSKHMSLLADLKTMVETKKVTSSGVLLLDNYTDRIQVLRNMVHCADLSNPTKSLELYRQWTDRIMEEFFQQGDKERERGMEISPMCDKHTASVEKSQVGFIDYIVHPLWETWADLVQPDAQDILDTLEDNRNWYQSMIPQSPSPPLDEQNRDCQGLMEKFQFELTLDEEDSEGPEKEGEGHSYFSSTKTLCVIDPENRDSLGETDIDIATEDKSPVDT
Sequence of Cytochrome P450 2C19 (Homo sapiens) (P33261 whole entry, looked up): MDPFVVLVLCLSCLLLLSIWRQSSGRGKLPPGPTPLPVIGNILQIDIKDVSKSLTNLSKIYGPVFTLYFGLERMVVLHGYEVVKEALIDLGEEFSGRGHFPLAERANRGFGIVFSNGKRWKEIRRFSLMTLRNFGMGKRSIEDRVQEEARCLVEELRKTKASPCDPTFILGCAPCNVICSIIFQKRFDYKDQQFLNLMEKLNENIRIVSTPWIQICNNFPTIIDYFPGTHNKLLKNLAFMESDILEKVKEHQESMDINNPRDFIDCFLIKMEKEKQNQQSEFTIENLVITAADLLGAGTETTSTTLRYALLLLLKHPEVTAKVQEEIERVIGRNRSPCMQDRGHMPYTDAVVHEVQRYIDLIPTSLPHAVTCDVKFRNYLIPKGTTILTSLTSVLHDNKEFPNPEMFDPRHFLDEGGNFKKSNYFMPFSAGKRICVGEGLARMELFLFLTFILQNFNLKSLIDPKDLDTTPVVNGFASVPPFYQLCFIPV
Sequence of Cytochrome P450 3A4 (Homo sapiens) (P08684 whole entry, looked up): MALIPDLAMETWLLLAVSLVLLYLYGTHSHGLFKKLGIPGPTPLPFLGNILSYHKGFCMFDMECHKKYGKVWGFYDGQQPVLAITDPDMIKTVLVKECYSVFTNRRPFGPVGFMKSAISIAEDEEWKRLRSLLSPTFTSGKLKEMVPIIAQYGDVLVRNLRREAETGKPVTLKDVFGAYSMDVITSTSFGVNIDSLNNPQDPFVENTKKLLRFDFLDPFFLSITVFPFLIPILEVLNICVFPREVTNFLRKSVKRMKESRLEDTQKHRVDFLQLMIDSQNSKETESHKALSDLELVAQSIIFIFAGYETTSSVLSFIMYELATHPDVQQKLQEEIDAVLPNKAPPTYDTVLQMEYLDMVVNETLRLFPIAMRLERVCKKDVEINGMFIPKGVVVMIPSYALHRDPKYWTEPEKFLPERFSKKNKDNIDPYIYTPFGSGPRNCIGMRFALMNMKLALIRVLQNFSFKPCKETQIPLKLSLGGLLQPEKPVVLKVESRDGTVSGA
Sequence of Muscarinic acetylcholine receptor M1 (Rattus norvegicus) (P08482 whole entry, looked up): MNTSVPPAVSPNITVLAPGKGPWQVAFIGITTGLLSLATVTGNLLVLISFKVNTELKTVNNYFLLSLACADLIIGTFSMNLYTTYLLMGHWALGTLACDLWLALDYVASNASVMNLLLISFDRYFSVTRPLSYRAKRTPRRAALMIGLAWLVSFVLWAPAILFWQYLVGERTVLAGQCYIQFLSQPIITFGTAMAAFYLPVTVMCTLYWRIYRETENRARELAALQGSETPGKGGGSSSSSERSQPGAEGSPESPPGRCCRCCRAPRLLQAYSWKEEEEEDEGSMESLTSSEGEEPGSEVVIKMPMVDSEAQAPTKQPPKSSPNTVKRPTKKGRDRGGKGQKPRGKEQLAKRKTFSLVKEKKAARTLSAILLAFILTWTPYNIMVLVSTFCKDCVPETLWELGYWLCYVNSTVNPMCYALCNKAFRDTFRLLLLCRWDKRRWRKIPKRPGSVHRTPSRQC
Sequence of Pyruvate kinase (Leishmania mexicana) (Q27686 2-499 E452W): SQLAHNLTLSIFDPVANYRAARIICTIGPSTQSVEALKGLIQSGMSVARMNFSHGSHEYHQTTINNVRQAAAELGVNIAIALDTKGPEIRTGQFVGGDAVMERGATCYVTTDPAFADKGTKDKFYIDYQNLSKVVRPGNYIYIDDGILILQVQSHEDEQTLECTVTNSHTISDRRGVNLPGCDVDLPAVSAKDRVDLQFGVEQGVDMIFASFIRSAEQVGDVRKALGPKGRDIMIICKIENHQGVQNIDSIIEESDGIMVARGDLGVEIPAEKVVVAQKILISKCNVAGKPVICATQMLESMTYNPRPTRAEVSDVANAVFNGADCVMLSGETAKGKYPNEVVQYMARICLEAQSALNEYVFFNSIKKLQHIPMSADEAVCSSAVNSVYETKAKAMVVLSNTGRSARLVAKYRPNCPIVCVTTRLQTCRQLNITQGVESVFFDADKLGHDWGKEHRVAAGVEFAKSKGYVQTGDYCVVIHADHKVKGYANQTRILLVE
Sequence of Alpha-galactosidase A (Homo sapiens) (P06280 whole entry, looked up): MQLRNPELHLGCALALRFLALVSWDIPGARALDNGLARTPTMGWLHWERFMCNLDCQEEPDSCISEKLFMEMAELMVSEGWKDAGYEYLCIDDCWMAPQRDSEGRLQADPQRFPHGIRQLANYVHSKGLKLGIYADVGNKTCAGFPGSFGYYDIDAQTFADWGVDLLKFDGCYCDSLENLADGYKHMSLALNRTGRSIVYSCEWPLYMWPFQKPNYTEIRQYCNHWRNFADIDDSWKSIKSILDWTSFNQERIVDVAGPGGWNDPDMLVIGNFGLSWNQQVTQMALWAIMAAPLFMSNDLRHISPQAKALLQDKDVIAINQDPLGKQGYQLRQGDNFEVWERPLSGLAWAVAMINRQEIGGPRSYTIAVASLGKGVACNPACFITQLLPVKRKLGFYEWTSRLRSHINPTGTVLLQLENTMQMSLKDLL

Row | Compound | activity change, negative = inhibition [1] | Potency [2] | activity change, negative = inhibition [3] | activity, negative = inhibition [4] | Potency [5] [µM] | Potency [6] [µM] | Potency [7] | Potency [8] | Potency [9] | Potency [10] | outcome [11] | Potency [12] | outcome [13] | Potency [14] | outcome [15] | outcome [16] | outcome [17] | Potency [18] | Potency [19]
1 | N[C@@H](C(=O)O)[C@@H]1C[C@H]1C(=O)O | -6.47% [at 38 µM] | inactive | 4.34% [at 38 µM] | 16.9% [at 38 µM] | > 46 | > 46 | inactive | inactive | inactive | inactive | – | – | – | – | – | – | – | – | –
2 | CC1=C(\C=C/C(C)=C/C=C\C(C)=C\C(=O)Nc2ccc(O)cc2)C(C)(C)CCC1 | -16.4% [at 38 µM] | inactive | -17.1% [at 38 µM] | -11.2% [at 38 µM] | > 46 | > 46 | inactive | inactive | inactive | – | – | – | – | – | – | – | – | – | –
3 | O=C1/C(=C/c2cccnc2)SC(=S)N1Cc1ccco1 | 0.116% | 0.501 µM (active) | -2.58% | -9.72% | > 46 | > 9.22 | inactive | inactive | – | 3.16 µM (active) | – | – | – | – | – | – | – | – | –
4 | C=C1CC[C@H](O)C/C1=C/C=C1\CCC[C@]2(C)[C@H]1CC[C@H]2[C@@H](C)CCCC(C)C | -6.4% [at 17.2 µM] | inactive | 8.22% [at 17.2 µM] | -9.36% [at 17.2 µM] | > 20.6 | > 20.6 | inactive | inactive | – | – | – | – | – | – | – | – | – | – | –
5 | CN1C[C@@H](O)[C@@H](O)[C@@H](O)[C@@H]1CO | 0.324% [at 38 µM] | inactive | 16.3% [at 38 µM] | -5.85% [at 38 µM] | > 46 | > 46 | inactive | inactive | – | inactive | – | – | – | – | – | – | – | – | –
6 | O=C(O)/C=C\[C@H](O)c1ccc(Cl)cc1 | 1.29% [at 38 µM] | inactive | 8.91% [at 38 µM] | -1.2% [at 38 µM] | > 46 | > 46 | inactive | – | – | – | inactive | inactive | inactive | inactive | inactive | inactive | inactive | inactive | –
7 | Cc1cnc(CNc2nc(-c3cccnc3)nc3ccccc23)cn1 | -11.8% | 2.51 µM (active) | 0.457% | -9.76% | > 46 | > 46 | inactive | inactive | – | – | – | – | – | – | – | – | – | – | inactive
8 | O=C(O)CCC/C=C\C[C@H]1[C@@H](/C=C\[C@@H](O)C2Cc3ccccc3C2)[C@H](F)C[C@H]1O | -14.7% [at 38 µM] | inactive | 14.3% [at 38 µM] | 9.41% [at 38 µM] | > 46 | > 46 | inactive | inactive | inactive | inactive | – | – | – | – | – | – | – | – | –
